# Article PMC4336329 (PLoS ONE, 2015)
# Among all 310,000 compounds or so, about 2,200 (0.71%) showed an effect of 50% or more. The effect is printed as a negative number. This excerpt belongs to a sample that is enriched for strong results.
# Target: human ether-à-go-go-related gene (hERG) potassium channel (human, UniProt Q12809)
# Test: primary screen, population patch clamp on CHO cells stably expressing hERG; higher = less effect of the substance
# Sequence of human ether-à-go-go-related gene (hERG) potassium channel (Q12809 whole entry, looked up): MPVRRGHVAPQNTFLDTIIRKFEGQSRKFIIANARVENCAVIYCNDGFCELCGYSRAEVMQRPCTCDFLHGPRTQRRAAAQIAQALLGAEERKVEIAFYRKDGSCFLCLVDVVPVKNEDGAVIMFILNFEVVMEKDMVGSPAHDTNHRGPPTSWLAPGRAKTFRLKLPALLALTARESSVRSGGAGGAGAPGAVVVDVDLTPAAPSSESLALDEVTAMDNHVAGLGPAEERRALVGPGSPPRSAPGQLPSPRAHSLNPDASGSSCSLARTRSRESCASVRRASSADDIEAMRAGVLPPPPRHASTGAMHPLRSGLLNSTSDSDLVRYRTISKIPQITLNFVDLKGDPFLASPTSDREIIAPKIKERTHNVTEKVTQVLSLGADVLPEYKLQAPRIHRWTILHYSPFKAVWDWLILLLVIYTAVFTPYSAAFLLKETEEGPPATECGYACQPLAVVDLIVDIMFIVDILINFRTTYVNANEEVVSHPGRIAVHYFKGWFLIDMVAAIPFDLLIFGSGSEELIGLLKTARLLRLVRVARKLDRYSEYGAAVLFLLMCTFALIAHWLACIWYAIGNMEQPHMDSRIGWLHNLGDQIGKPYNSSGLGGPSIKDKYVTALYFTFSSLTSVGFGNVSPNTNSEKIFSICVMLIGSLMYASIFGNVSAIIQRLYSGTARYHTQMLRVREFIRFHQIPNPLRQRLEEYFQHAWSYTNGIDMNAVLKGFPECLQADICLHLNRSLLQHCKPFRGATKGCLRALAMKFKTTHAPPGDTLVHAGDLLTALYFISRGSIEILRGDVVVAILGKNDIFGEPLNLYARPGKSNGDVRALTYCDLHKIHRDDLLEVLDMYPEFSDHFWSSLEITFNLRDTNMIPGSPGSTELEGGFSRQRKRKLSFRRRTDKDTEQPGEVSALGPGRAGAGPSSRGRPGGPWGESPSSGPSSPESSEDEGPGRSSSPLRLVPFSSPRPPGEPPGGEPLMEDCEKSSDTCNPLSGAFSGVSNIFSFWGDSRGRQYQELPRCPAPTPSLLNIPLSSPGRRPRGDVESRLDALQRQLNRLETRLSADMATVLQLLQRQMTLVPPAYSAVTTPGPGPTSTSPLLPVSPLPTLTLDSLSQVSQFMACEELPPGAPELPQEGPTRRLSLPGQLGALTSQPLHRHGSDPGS
row,SMILES,"hERG current change (%, negative = inhibition) at 1uM [%]"
1,CCOc1ccc(NC(=O)CN2CCN(CC(=O)Nc3ccc(Cl)c(C(F)(F)F)c3)CC2)cc1,-6.47
2,CCCC(C(=O)NC(C)(C)CC)N(CC1CCCO1)C(=O)CNS(=O)(=O)c1ccc(F)cc1 (centres unmarked),-12.1
3,c1ccc(-c2nc(N3CCOCC3)c3ccccc3n2)nc1,5.13
4,CCC(C)N1C(=O)CCC1C(=O)N1CCN(c2ccccc2F)CC1 (centres unmarked),17
5,CN1C(=O)c2ccccc2C(C(=O)O)C1c1cccc(Cl)c1 (centres unmarked),8.65
6,COc1ccccc1N1CCN(Cc2ccc(Br)cc2)CC1.O=C(O)C(=O)O,-6.63
7,Cc1ccc(C(=O)N/C(=C\c2ccc(-c3ccc(Br)cc3)o2)C(=O)NCCCN(C)C)cc1,-84.2
8,C=CCNC(=O)c1ccccc1NS(=O)(=O)c1ccc(SC)cc1,10.5
9,S=C1N(c2ccccc2)C(c2ccccc2)N2CCCN12 (centres unmarked),6.76
10,COCCCn1c(C(=O)NCCN2CCOCC2)cc2c(=O)n3cccc(C)c3nc21,6.14
11,CCCc1ccc(-c2c(C)sc(N)c2C#N)cc1,16.9
12,COc1ccccc1C(=O)Nc1ccnn1C1CCN(Cc2cnn(C)c2C)CC1,-28.8
13,CCOC(=O)C1(CCc2ccccc2)CCN(Cc2ccc(C(=O)OC)cc2)CC1,-86.1
14,CC1(C)OC(=O)C(=CNc2ccccc2)C(=O)O1,2.21
15,C=CCNC(=O)CN1CCC(n2nnc3cc(C(F)(F)F)ccc32)CC1,-0.772
16,CCCN(CCC)c1nc(-c2ccccn2)nc2ccccc12,-72.4
17,CCCC(=O)Nc1c(-c2cccs2)c(=O)c2ccccc2n1C,5.25
18,O=C(/C=C/c1ccc(F)cc1)NCCCN1CCN(CCCNC(=O)/C=C/c2ccc(F)cc2)CC1,-72.5
19,CN1C(=O)/C(=C\c2cc(Br)cs2)c2ccccc21,12.7
20,O=C(NCCCn1ccnc1)/C(=C\c1cccnc1)NC(=O)c1ccccc1F,8
21,Cl.O=C(NCCCN1CCOCC1)c1ccc(Cl)c(S(=O)(=O)N2CCCCCC2)c1,-18.9
22,CCc1nc2c(nnn2Cc2ccc(F)cc2)c(=O)[nH]1,1.79
23,O=C(NCCCc1ccccc1)C1CCC(=O)N(CCc2ccc(Cl)cc2)C1 (centres unmarked),-62.2

row,SMILES,"hERG current change (%, negative = inhibition) at 1uM [%]"
1,Cc1cccn2c(=O)c3cc(C(=O)NC4CCCCC4)c(=N)n(Cc4ccccc4)c3nc12,-40.2
2,Cc1[nH]c2ccccc2c1/C=C/c1nc2ccccc2c(=O)n1-c1ccc([N+](=O)[O-])cc1,-1.09
3,COc1cc2oc3ccccc3c2cc1N(CC(=O)N(C)C)S(=O)(=O)c1ccccc1,0.641
4,CCOC(=O)C(Cc1c(F)cccc1F)(NC(C)=O)C(=O)OCC,8.71
5,Cc1nc2sccn2c(=O)c1CCN1CCC(=C(c2ccccc2)c2ccc(F)cc2)CC1,-78.8
6,O=C(C[n+]1cccc2ccccc21)c1ccccc1.[Br-],8.9
7,O=C(CSCc1ccccn1)Nc1ccccc1,-0.275
8,Cl.OCCNc1nc(N2CCCCC2)nc2ccccc12,-18.4
9,Cc1cc(N2CCN(c3ccccc3Cl)CC2)n2cc(-c3ccccc3)nc2n1,-2.03
10,CN(C)CCN1C(=O)c2oc3ccccc3c(=O)c2C1c1ccc(F)cc1 (centres unmarked),-2.93
11,CCn1cc(Br)c(C(=O)N(C)Cc2ccccc2)n1,11.4
12,CCOCCCNC(=S)Nc1ccc2nc(N3CCN(CC)CC3)cc(C)c2c1,10.7
13,Cc1ccc(-n2c(SCC(=O)NCC3CCCO3)nc3c(c2=O)SCC3)cc1 (centres unmarked),2.53
14,O=C(O)c1cc(-c2ccc(N3CCOCC3)cc2)nn1-c1ccc(F)cc1F,12.7
15,COc1ccc(-c2[nH]ncc2CN2CCC(OCc3ccccc3)CC2)c(F)c1,-64.5
16,O=C(COc1ccc(Cl)cc1)NCc1nnc(SCC(=O)Nc2ccccc2)o1,1.01
17,Fc1cccc(Cc2noc(CN3CCCN(C4Cc5ccccc5C4)CC3)n2)c1,-86.9
18,COC(=O)c1[nH]c2cccc(OC)c2c1NC(=O)CCN1CC(C)CC(C)C1 (centres unmarked),-4.14
19,CCCCOc1ccc(CSC(=N)N)cc1[N+](=O)[O-].Cl,-26.4
20,Cc1cc(OCCN2CCCCCC2)ccc1[N+](=O)[O-].O=C(O)C(=O)O,-12.8
21,O=C(CC1CC2CCC1C2)NCCc1ccc(Cl)cc1 (centres unmarked),-0.305
22,CCOc1ccc(-n2c(SCC(N)=O)nnc2-c2cccnc2)cc1,-3.26
23,COc1ccccc1Nc1nc(N)nc(CN2CC(C)CC(C)C2)n1 (centres unmarked),-70.8

row,SMILES,"hERG current change (%, negative = inhibition) at 1uM [%]"
1,COc1ccccc1CNC(=O)C1(c2ccc(Cl)cc2)CC1,0.547
2,Cc1oc(-c2ccccc2F)nc1CN1CCC(C(=O)NC2CC2)CC1,0.032
3,CSc1ccc(CN2CCC(C(=O)NCc3ccc(C)cc3)CC2)cc1.O=C(O)C(=O)O,-76.1
4,O=C(O)C(=O)O.O=C(c1ccccc1)c1ccc(OCC(O)CNCc2ccc(F)cc2)cc1 (centres unmarked),-0.143
5,CN1CCN(C(=O)/C(=C/c2ccco2)NC(=O)c2ccccc2)CC1,-37.1
6,Cc1nc(S(=O)(=O)c2ccc(Cl)cc2)nc2c1CCC2,0.296
7,NC(=O)CSc1n[nH]c(=O)n1CCc1ccccc1,10.4
8,Cc1ccc(CN2CCN(Cc3cccn3-c3ccc(Cl)cn3)CC2CCO)o1 (centres unmarked),0.259
9,Nc1nc(SCC(=O)c2cccc([N+](=O)[O-])c2)n[nH]1,5.93
10,Cc1cccn2c(=O)c3cc(C(=O)NC4CCCC4)c(=N)n(C4CCCC4)c3nc12,-87
11,COc1ccc2c(c1)[nH]c1c(=O)n(CCN3CCCC3)cnc12,-17.4
12,O=[N+]([O-])c1ccc(C(O)CN2CCN(C/C=C/c3ccccc3)CC2)cc1 (centres unmarked),-85.5
13,Nc1nc(Cn2nnc(-c3ccccc3Cl)n2)nc(N2CCOCC2)n1,-25.9
14,CCOC(=O)N1CCN(CC(=O)Nc2ccc(OC)cc2)CC1,9.1
15,S=c1[nH]ncn1/N=C/c1ccccc1,14.4
16,Cc1cccc(-n2nc([N+](=O)[O-])c(=NC3CCN(Cc4ccccc4)CC3)n2O)c1,-55.4
17,COc1cccc(CC2(CO)CCCN(Cc3cn[nH]c3-c3ccccc3)C2)c1 (centres unmarked),-6.05
18,Cc1sc2ncnc(NCC3(N4CCOCC4)CCCCC3)c2c1C,-23
19,O=C(O)c1ccc2c(c1)C(=O)N(c1cc([N+](=O)[O-])ccn1)C2=O,10.8
20,Cc1ccc2oc(C(=O)Nc3ccc(S(=O)(=O)Nc4onc(C)c4C)cc3)cc(=O)c2c1,15.4
21,OCCNc1c2ccccc2nc2ccccc12,-3.35
22,NC(=O)c1ccccc1NC(=S)NC(=O)CCc1ccccc1,6.72
23,O=C(CN1CCOCC1)NCC(=O)Nc1ccc(Br)cc1C(=O)c1ccccc1,-20

row,SMILES,"hERG current change (%, negative = inhibition) at 1uM [%]"
1,Cc1cccc(C(=O)NCC2CCN(C(=O)c3cccc(C)c3)CC2)c1,-2.21
2,Cc1ccc(-c2nnn(CC(=O)N(c3ccc4c(c3)OCCO4)C(C(=O)NCC3CCCO3)c3ccc(F)cc3)n2)o1 (centres unmarked),10.9
3,COc1ccc(C(=O)Oc2ccc(F)cc2C(=O)/C=C/c2ccc(OC)c(OC)c2)cc1,0.79
4,Cc1nc2c(n1C1CCCCC1)C(=O)c1ccccc1C2=O,19.1
5,O=C(NCCCn1ccnc1)/C(=C\c1ccc(Br)cc1)NC(=O)c1ccccc1,-82.1
6,O=C1C2CCCN2C(=O)N1CCCCN1CCN(c2ccccc2)CC1 (centres unmarked),1.66
7,Cc1ccc(CN2CCC(c3cc(-c4cccs4)n[nH]3)CC2)cc1,-85.6
8,O=C(Nc1ccccc1N1CCN(C(=O)c2ccc(Cl)cc2)CC1)c1cccc(F)c1,-81.2
9,COc1cc(C2C(C#N)=C(N)Oc3cc(C)oc(=O)c32)cc(OC)c1OC (centres unmarked),20.5
10,COc1ccc(Nc2nc(N)nc(CN3CCC(Cc4ccccc4)CC3)n2)cc1,-81
11,CCN(CC(=O)Nc1ccccc1C(F)(F)F)C(=O)CCS(=O)(=O)c1ccc(Cl)cc1,9.68
12,O=C(O)C(=O)O.c1ccc(-c2ccccc2OCCN2CCCCC2)cc1,-4.98
13,COc1ccc(C(=O)N2CCN(CCNC(=O)C(=O)Nc3ccc(Br)cc3)CC2)cc1,-25.2
14,CN1CC[C@@]2(C)c3cc(O)ccc3N(C)C2O1 (some centres unmarked),4.17
15,CCN(CC)CCNC(C(=O)Nc1ccc([N+](=O)[O-])cc1Br)c1ccccc1 (centres unmarked),-86.5
16,O=C(NCc1ccc2c(c1)OCO2)c1cnc2ccccn2c1=O,5.17
17,Nc1nc(CN2CCCCCC2)nc(Nc2ccccc2)n1,-31.9
18,CCc1cc(C(c2ccc(F)cc2)N2CCOCC2)c(NC(=O)c2ccccc2)s1 (centres unmarked),11.2
19,O=C(CSc1ccc2nnc(-c3ccccn3)n2n1)NCc1ccc2c(c1)OCO2,-65.8
20,Cc1cc(C(=O)N2CC(C)CC(C)C2)n(-c2ccccc2)n1 (centres unmarked),16.6
